# Data reported in PMC7862700, “An all-to-all approach to the identification of sequence-specific readers for epigenetic DNA modifications on cytosine”.
# Assays:
# Experiment in all cases: DAPPL (digital affinity profiling via proximity ligation, sequencing); 10 mM Tris-HCl pH 7.5, 50 mM NaCl, 1 mM DTT, 4% glycerol, room temperature, 30 min; GST-TFs on glutathione beads, 16-mer random dsDNA library, 0.1% formaldehyde crosslink after washing; high values mean tight binding
# Settings in all cases: protein: recombinant; tags: N-terminal GST; dsDNA, one strand shown
# ERF = target: T1, ERF (Homo sapiens, UniProt P50548 1-548)
# T1 sequence: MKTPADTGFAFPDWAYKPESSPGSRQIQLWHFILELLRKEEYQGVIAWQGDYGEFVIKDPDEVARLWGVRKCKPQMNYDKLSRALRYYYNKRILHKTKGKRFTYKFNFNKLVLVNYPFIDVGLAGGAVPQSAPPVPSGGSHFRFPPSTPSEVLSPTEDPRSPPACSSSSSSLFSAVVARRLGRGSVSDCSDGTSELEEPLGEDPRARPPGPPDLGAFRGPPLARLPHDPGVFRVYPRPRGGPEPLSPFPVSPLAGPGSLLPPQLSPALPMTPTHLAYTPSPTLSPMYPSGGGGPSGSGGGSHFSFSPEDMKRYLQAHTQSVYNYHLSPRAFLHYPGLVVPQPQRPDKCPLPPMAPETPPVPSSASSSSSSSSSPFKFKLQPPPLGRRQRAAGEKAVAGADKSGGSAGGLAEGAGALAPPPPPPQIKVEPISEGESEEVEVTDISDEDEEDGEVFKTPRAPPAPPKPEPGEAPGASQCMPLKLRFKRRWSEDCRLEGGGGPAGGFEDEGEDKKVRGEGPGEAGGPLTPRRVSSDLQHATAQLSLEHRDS
# Summary of the method: (§1)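 Binding signal is defined as a hexamer's read frequency for one factor over its frequency for the tag-only sample. To obtain reads, GST-fused human transcription factors were expressed in yeast, captured on glutathione beads, barcoded with DNA and pooled with that sample. Pools met 200 nmole of a 16-mer random double-stranded DNA library in Tris/NaCl/DTT/glycerol buffer for 30 min at room temperature before washing, 0.1% formaldehyde crosslinking, proximity ligation (BsaI/T4 ligase, 1 h, 37 °C), PCR and Illumina NextSeq500 sequencing.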
# ETV3L = target: T2, ETV3L (Homo sapiens, UniProt Q6ZN32 1-361)
# T2 sequence: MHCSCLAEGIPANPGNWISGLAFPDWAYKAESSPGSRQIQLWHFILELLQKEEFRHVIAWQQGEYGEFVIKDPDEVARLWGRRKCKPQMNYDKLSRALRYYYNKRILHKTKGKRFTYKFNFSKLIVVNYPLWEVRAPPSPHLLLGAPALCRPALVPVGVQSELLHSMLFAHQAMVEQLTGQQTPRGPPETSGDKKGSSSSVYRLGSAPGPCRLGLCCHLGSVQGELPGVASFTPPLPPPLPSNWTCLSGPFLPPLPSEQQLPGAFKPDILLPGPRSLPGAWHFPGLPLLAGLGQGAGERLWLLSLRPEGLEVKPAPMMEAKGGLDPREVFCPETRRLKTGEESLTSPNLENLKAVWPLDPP
# Summary of the method: as §1
# ETS2 = target: T3, ETS2 (Homo sapiens, UniProt P15036 1-469)
# T3 sequence: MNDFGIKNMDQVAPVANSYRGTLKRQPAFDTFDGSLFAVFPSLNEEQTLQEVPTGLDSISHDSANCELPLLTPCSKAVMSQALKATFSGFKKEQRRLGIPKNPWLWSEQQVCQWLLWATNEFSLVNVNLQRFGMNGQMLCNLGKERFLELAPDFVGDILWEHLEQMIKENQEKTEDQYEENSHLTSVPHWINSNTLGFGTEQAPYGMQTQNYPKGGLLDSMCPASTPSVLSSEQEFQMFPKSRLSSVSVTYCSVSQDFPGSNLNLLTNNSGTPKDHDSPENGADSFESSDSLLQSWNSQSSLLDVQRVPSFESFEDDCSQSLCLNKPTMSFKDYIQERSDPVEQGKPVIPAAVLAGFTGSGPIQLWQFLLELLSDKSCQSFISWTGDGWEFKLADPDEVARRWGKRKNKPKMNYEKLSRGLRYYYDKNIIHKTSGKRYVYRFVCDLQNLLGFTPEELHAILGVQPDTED
# Summary of the method: as §1
# SPDEF = target: T4, SPDEF (Homo sapiens, UniProt O95238 1-335)
# T4 sequence: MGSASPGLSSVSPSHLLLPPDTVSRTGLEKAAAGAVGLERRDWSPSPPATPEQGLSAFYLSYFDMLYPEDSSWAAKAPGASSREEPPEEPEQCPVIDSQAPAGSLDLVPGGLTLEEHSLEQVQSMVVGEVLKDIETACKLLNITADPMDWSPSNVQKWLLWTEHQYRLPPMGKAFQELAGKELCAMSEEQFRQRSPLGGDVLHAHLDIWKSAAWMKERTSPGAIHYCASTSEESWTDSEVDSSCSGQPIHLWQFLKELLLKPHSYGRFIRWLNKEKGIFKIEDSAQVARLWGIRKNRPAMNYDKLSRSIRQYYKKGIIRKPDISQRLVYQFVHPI
# Summary of the method: as §1
# ETV7 = target: T5, ETV7 (Homo sapiens, UniProt Q9Y603 1-341)
# T5 sequence: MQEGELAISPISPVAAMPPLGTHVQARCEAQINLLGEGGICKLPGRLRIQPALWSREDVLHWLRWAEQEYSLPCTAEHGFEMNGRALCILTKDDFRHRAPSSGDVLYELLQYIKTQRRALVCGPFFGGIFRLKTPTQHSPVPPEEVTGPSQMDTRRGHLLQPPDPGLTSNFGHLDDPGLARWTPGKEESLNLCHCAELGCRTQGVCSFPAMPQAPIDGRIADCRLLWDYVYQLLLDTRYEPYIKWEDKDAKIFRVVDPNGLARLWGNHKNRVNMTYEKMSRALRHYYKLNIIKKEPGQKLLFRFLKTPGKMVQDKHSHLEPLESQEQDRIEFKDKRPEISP
# Summary of the method: as §1
# ELF5 = target: T6, ELF5 (Homo sapiens, UniProt Q9UKW6-2 1-255)
# T6 sequence: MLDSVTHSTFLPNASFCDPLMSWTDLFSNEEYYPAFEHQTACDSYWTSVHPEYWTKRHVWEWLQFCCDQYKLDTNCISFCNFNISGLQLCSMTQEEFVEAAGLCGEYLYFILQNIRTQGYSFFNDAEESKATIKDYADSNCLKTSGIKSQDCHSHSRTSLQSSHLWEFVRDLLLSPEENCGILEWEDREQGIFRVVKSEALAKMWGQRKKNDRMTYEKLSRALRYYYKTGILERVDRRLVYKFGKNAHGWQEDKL
# Summary of the method: as §1
# ETV3 = target: T7, ETV3 (Homo sapiens, UniProt P41162-2 1-143)
# T7 sequence: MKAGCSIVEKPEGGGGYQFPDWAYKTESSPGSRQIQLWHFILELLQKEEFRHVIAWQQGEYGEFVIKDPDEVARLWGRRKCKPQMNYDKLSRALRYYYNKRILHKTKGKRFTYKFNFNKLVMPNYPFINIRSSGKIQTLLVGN
# Summary of the method: as §1
# ETV6 = ETV6 (Homo sapiens, UniProt P41212 1-452)
# Summary of the method: as §1
# Sequence of ETV6 (P41212 whole entry): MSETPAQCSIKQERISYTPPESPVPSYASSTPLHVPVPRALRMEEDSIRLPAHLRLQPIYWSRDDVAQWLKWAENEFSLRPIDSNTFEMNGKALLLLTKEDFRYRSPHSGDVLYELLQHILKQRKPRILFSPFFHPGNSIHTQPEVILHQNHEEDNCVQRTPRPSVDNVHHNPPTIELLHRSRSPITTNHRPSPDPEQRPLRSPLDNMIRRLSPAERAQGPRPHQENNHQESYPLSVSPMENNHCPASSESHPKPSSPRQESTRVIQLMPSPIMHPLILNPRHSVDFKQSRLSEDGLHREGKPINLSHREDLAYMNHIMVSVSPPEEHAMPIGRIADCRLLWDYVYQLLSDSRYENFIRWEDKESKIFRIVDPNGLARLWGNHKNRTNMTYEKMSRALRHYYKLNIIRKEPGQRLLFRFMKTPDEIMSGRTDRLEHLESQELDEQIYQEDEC
Sequence,binding signal (ERF),binding signal (ETV3L),binding signal (ETS2),binding signal (SPDEF),binding signal (ETV7),binding signal (ELF5),binding signal (ETV3),binding signal (ETV6)
CTTCTC,"1.33 fold enrichment (6-mer frequency, TF over GST control)","1.39 fold enrichment (6-mer frequency, TF over GST control)","1.32 fold enrichment (6-mer frequency, TF over GST control)","1.33 fold enrichment (6-mer frequency, TF over GST control)","1.32 fold enrichment (6-mer frequency, TF over GST control)","1.52 fold enrichment (6-mer frequency, TF over GST control)","1.31 fold enrichment (6-mer frequency, TF over GST control)","1.37 fold enrichment (6-mer frequency, TF over GST control)"
AATGCC,"1.12 fold enrichment (6-mer frequency, TF over GST control)","1.07 fold enrichment (6-mer frequency, TF over GST control)","1.17 fold enrichment (6-mer frequency, TF over GST control)","1.21 fold enrichment (6-mer frequency, TF over GST control)","1.22 fold enrichment (6-mer frequency, TF over GST control)","1.21 fold enrichment (6-mer frequency, TF over GST control)","1.24 fold enrichment (6-mer frequency, TF over GST control)","1.19 fold enrichment (6-mer frequency, TF over GST control)"
TGATGC,"1.48 fold enrichment (6-mer frequency, TF over GST control)","1.61 fold enrichment (6-mer frequency, TF over GST control)","1.58 fold enrichment (6-mer frequency, TF over GST control)","1.45 fold enrichment (6-mer frequency, TF over GST control)","1.54 fold enrichment (6-mer frequency, TF over GST control)","1.52 fold enrichment (6-mer frequency, TF over GST control)","1.67 fold enrichment (6-mer frequency, TF over GST control)","1.52 fold enrichment (6-mer frequency, TF over GST control)"
CAATTA,"1.13 fold enrichment (6-mer frequency, TF over GST control)","1.11 fold enrichment (6-mer frequency, TF over GST control)","1.16 fold enrichment (6-mer frequency, TF over GST control)","1.06 fold enrichment (6-mer frequency, TF over GST control)","1.15 fold enrichment (6-mer frequency, TF over GST control)","1.13 fold enrichment (6-mer frequency, TF over GST control)","1.18 fold enrichment (6-mer frequency, TF over GST control)","1.05 fold enrichment (6-mer frequency, TF over GST control)"
TAATAG,"1.24 fold enrichment (6-mer frequency, TF over GST control)","1.12 fold enrichment (6-mer frequency, TF over GST control)","1.2 fold enrichment (6-mer frequency, TF over GST control)","1.19 fold enrichment (6-mer frequency, TF over GST control)","1.2 fold enrichment (6-mer frequency, TF over GST control)","1.15 fold enrichment (6-mer frequency, TF over GST control)","1.15 fold enrichment (6-mer frequency, TF over GST control)","1.14 fold enrichment (6-mer frequency, TF over GST control)"
ACTTCA,"1.33 fold enrichment (6-mer frequency, TF over GST control)","1.4 fold enrichment (6-mer frequency, TF over GST control)","1.42 fold enrichment (6-mer frequency, TF over GST control)","1.37 fold enrichment (6-mer frequency, TF over GST control)","1.54 fold enrichment (6-mer frequency, TF over GST control)","1.4 fold enrichment (6-mer frequency, TF over GST control)","1.29 fold enrichment (6-mer frequency, TF over GST control)","1.35 fold enrichment (6-mer frequency, TF over GST control)"
CTCGCA,"1.26 fold enrichment (6-mer frequency, TF over GST control)","1.3 fold enrichment (6-mer frequency, TF over GST control)","1.35 fold enrichment (6-mer frequency, TF over GST control)","1.2 fold enrichment (6-mer frequency, TF over GST control)","1.23 fold enrichment (6-mer frequency, TF over GST control)","1.15 fold enrichment (6-mer frequency, TF over GST control)","1.34 fold enrichment (6-mer frequency, TF over GST control)","1.19 fold enrichment (6-mer frequency, TF over GST control)"
